{
  "source": "the supplement of paper PMC6555819",
  "data": [
    {"test_system": "VDR:RXRa (NR concentration 270 nM, RXRa partner concentration 90 nM)", "test": "PBM binding z-score (relative to random genomic background probes); higher = stronger binding; sequences stand for … in GC…GCGATTGACAGCGTAGAATGAAGG", "description": "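Protein-binding microarray (Agilent 4x180K custom design, double-stranded 60-nt probes: 5' GC cap, 34-nt variable region, 24-nt constant primer region; full probe sequence given). Purified or IVT nuclear receptor:RXRα heterodimers (3:1 NR:RXRα, mostly 270:90 nM) or homodimers were incubated for 1 h in PBS with 2% milk and no ligand, then detected with Alexa488 antibodies. Fluorescence from o1-orientation probes (~5 replicates averaged) was converted to z-scores against 500 random hg19 background probes. Variable regions are seed direct-repeat (DR0–DR5) sites, all their single-nucleotide variants and half-site ablations.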", "values": [
      {"sequence": "TGAATCAGGTTATAAGATCAGGGAACGTTGCAAA", "PBM binding z-score": -0.0764},
      {"sequence": "TCTGCTAGGTCAGTTGGTCAGCCAACGAGCTGCC", "PBM binding z-score": -0.0135},
      {"sequence": "AGTCAAAGTTCAGGACGAGGTAACGTAAAGCACG", "PBM binding z-score": 2.85},
      {"sequence": "ATCTCTAGGTAAAAATAGTTCAGTGAATGCAAAT", "PBM binding z-score": 1.11},
      {"sequence": "TCAAGTTGGTCACGGAGGTCACACACGACGGGTA", "PBM binding z-score": 5.67},
      {"sequence": "CCTACTGCGCCAAGGTCATTGATCAGTCAAAGCA", "PBM binding z-score": 3.65},
      {"sequence": "TAGCCTAGGTCATCCGGGCCAGTATAGTGTCGGC", "PBM binding z-score": 3.81},
      {"sequence": "CGAACTAGGTGATCCAGGACAGTGAATACATTGA", "PBM binding z-score": 0.541},
      {"sequence": "CCTAGTTGGTCCGGAGGTCACACACCGGATATGA", "PBM binding z-score": 3.77},
      {"sequence": "TCGAGTAGGTTACCACTGGGGCATTCAGCTTTCT", "PBM binding z-score": -0.368},
      {"sequence": "CATATTAGTTGACCATAAGGGCAACCGAAGCTCG", "PBM binding z-score": 0.551},
      {"sequence": "TCTCGTAGATCAAGCAGGTTAAGAAAGCCTGAGT", "PBM binding z-score": -0.00505},
      {"sequence": "CGTCCAAGGTCAATGCTAGGTCAGTGAGAGCATT", "PBM binding z-score": 5.11},
      {"sequence": "CAAACTAGGTCACCGGAAGTTCAAAGTCCGCATG", "PBM binding z-score": 6.24},
      {"sequence": "ATATGTAGGTTAAGGGTAATTCAGGTTGGTTCGC", "PBM binding z-score": 1.61},
      {"sequence": "CAAACTAGGTCAGAACAGGACAGTGAAGGATGAT", "PBM binding z-score": 0.899},
      {"sequence": "CCTACTGGGCAATTCAGAGGTCATTGATCATATG", "PBM binding z-score": 3.49},
      {"sequence": "GCCACTGGGGCATCAGCAGGTTACCATAACTTAA", "PBM binding z-score": -0.378},
      {"sequence": "TCATATAGGTAAAAGGTGAATGTCGGTGTGGTAA", "PBM binding z-score": 1.44},
      {"sequence": "ACTATTAGTTGAGTCGAGGGCAACCGATAGGTTG", "PBM binding z-score": 0.728},
      {"sequence": "GCTAGTTGGTCAGTAAAAGGTCACATACCGGTCG", "PBM binding z-score": 3.89},
      {"sequence": "CGTCCAAGGTCAAGGTCCGTGAAAGAGACTCGAA", "PBM binding z-score": 4.04},
      {"sequence": "CCTAGTAGGTCAGGAGGTCACACACCGGATATGA", "PBM binding z-score": 4.92},
      {"sequence": "GGGACGAGGGCAAGTTGATAGCAGAGTTTGATGG", "PBM binding z-score": 1.29},
      {"sequence": "GCTAGCAGGCCATTTGGGCCACTCAATGACGGGC", "PBM binding z-score": -0.859},
      {"sequence": "GCTAGTTGATCAGTAAAAGGTCACACACCGGTCG", "PBM binding z-score": 3.87},
      {"sequence": "CGTCTAAGGTCAGAGAGGTCAGTGAATGCCGAGT", "PBM binding z-score": 7.63},
      {"sequence": "ACAGACAGGTGATCAAGGTAACTCAGGCTATCAT", "PBM binding z-score": 0.483},
      {"sequence": "ACTATTAGTCGACTTAGGGCAACCGATACGACGC", "PBM binding z-score": -0.299},
      {"sequence": "CCTACTGGGCCACGACAGGTCATTGATTCAGTGA", "PBM binding z-score": 1.32},
      {"sequence": "CCTACTGGGCCAAAGGTCATTGGTTCCAATGCTC", "PBM binding z-score": 4.8},
      {"sequence": "TCTGCTAGGTCAACGAGGGTCAGCTAATCTGCTA", "PBM binding z-score": 5.1},
      {"sequence": "CGTCCAAGGTCAAAGGACAGTGAAGAGATGACGG", "PBM binding z-score": 3.76},
      {"sequence": "CCAGACAGGTGAGAAGGTAACTCACCCTCGATTA", "PBM binding z-score": 0.0837},
      {"sequence": "CAAACTAGGTCACGAAAGGTCAAGGTCGAATGAC", "PBM binding z-score": 6.61},
      {"sequence": "CGTCAAAGATCAACTAAGGTAACGTAAAGCACGC", "PBM binding z-score": 0.78},
      {"sequence": "GCGACAGGGGCATCAGCAGGTTACCATAACTTAA", "PBM binding z-score": 0.517},
      {"sequence": "CCAGACGGGTGAAAGGTAACTCAGTCTGGTACGC", "PBM binding z-score": 0.319},
      {"sequence": "AGAATGAGGTTATATGTAGATCAGGGAAGAAAGT", "PBM binding z-score": 1.43},
      {"sequence": "GCTGTTAGGTCAGGTTGGTCAGCTAACGGGTACG", "PBM binding z-score": 0.95}
    ]}
  ]
}
